# Where “and” joins values, the source holds several entries; their conditions need not be identical. Equal values may be shown once. The campaign covered roughly 5,500 compounds. About 2,000 (36%) were called active. Inconclusive results (about 18%) are left out. Some of the results follow. Unmarked numbers belong to inactive results. No stated cut-off is given here; in the data, active means normalized growth mostly below about 0.91 (no sharp cut-off); inconclusive means no clear call, values can overlap the other calls; inactive means mostly above about 0.92.
# Test: chemical genetic growth profiling, strain panel (AID 1159580);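 further: tested at 20 µM; growth read once vehicle control cultures reached saturation at 30 °C; 1 = growth at the plate median or of vehicle wells; lower values mean less growth of the strain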
# Details: growth OD
smiles,measurement,setting,value
O=C1C(=O)c2ccccc2C(O)=C1C1CCC(c2ccc(Cl)cc2)CC1 (configuration not stated),normalized growth,"S. cerevisiae deletion strains, locus YAL013W, strain DEP1, active compounds read low",1.01
same,normalized growth,"S. cerevisiae deletion strains, locus YBR021W, strain FUR4, active compounds read low",0.992
same,normalized growth,"S. cerevisiae deletion strains, locus YBR229C, strain ROT2, active compounds read low",0.985
same,normalized growth,"S. cerevisiae deletion strains, locus YCL029C, strain bik1, active compounds read low",0.992
same,normalized growth,"S. cerevisiae deletion strains, locus YDL035C, strain GPR1, active compounds read low",0.993
same,normalized growth,"S. cerevisiae deletion strains, locus YDL074C, strain BRE1, active compounds read low",0.975
same,normalized growth,"S. cerevisiae deletion strains, locus YDL101C, strain DUN1, active compounds read low",0.996
same,normalized growth,"S. cerevisiae deletion strains, locus YDL134C, strain PPH21, active compounds read low",0.983
same,normalized growth,"S. cerevisiae deletion strains, locus YDL185W, strain tfp1, active compounds read low",1.01
same,normalized growth,"S. cerevisiae deletion strains, locus YDL192W, strain arf1, active compounds read low",0.997
same,normalized growth,"S. cerevisiae deletion strains, locus YDR101C, strain arx1, active compounds read low",0.991
same,normalized growth,"S. cerevisiae deletion strains, locus YDR150W, strain NUM1, active compounds read low",1.01
same,normalized growth,"S. cerevisiae deletion strains, locus YDR162C, strain NBP2, active compounds read low",0.997
same,normalized growth,"S. cerevisiae deletion strains, locus YDR318W, strain mcm21, active compounds read low",0.98
same,normalized growth,"S. cerevisiae deletion strains, locus YDR388W, active compounds read low",0.981
same,normalized growth,"S. cerevisiae deletion strains, locus YDR502C, strain sam2, active compounds read low",1
same,normalized growth,"S. cerevisiae deletion strains, locus YEL061C, strain CIN8, active compounds read low",0.996
same,normalized growth,"S. cerevisiae deletion strains, locus YER110C, active compounds read low",0.991
same,normalized growth,"S. cerevisiae deletion strains, locus YER155C, strain BEM2, active compounds read low",0.983
same,normalized growth,"S. cerevisiae deletion strains, locus YER167W, strain BCK2, active compounds read low",1.01
same,normalized growth,"S. cerevisiae deletion strains, locus YGL078C, strain dbp3, active compounds read low",1
same,normalized growth,"S. cerevisiae deletion strains, locus YGL086W, strain mad1, active compounds read low",0.988
same,normalized growth,"S. cerevisiae deletion strains, locus YGL248W, strain PDE1, active compounds read low",0.998
same,normalized growth,"S. cerevisiae deletion strains, locus YGR078C, strain PAC10, active compounds read low",0.996
same,normalized growth,"S. cerevisiae deletion strains, locus YGR135W, strain pre9, active compounds read low",0.991
same,normalized growth,"S. cerevisiae deletion strains, locus YGR229C, strain SMI1, active compounds read low",1
same,normalized growth,"S. cerevisiae deletion strains, locus YGR252W, strain gcn5, active compounds read low",0.946
same,normalized growth,"S. cerevisiae deletion strains, locus YHR030C, strain SLT2, active compounds read low",0.998 and 1.01
same,normalized growth,"S. cerevisiae deletion strains, locus YHR079C, strain IRE1 (second series), active compounds read low",0.987
same,normalized growth,"S. cerevisiae deletion strains, locus YHR079C, strain IRE1, active compounds read low",1.01
same,normalized growth,"S. cerevisiae deletion strains, locus YHR094C, strain hxt1, active compounds read low",0.98
same,normalized growth,"S. cerevisiae deletion strains, locus YHR129C, strain ARP1, active compounds read low",0.988
same,normalized growth,"S. cerevisiae deletion strains, locus YHR200W, strain rpn10, active compounds read low",0.981
same,normalized growth,"S. cerevisiae deletion strains, locus YIL066C, strain RNR3, active compounds read low",0.989
same,normalized growth,"S. cerevisiae deletion strains, locus YIL073C, strain SPO22, active compounds read low",0.884
same,normalized growth,"S. cerevisiae deletion strains, locus YIL125W, strain kgd1, active compounds read low",0.996
same,normalized growth,"S. cerevisiae deletion strains, locus YIR030C, strain dcg1, active compounds read low",0.997
same,normalized growth,"S. cerevisiae deletion strains, locus YJL095W, strain BCK1, active compounds read low",0.949 and 1.01
same,normalized growth,"S. cerevisiae deletion strains, locus YJL134W, strain LCB3, active compounds read low",0.988
same,normalized growth,"S. cerevisiae deletion strains, locus YJL168C, strain set2, active compounds read low",0.977
same,normalized growth,"S. cerevisiae deletion strains, locus YJL187C, strain SWE1 (second series), active compounds read low",0.992
same,normalized growth,"S. cerevisiae deletion strains, locus YJR043C, strain POL32, active compounds read low",1
same,normalized growth,"S. cerevisiae deletion strains, locus YJR066W, strain TOR1, active compounds read low",0.963
same,normalized growth,"S. cerevisiae deletion strains, locus YJR075W, strain HOC1, active compounds read low",0.996
same,normalized growth,"S. cerevisiae deletion strains, locus YKL009W, strain mrt4, active compounds read low",0.997
same,normalized growth,"S. cerevisiae deletion strains, locus YKL068W, active compounds read low",0.997
same,normalized growth,"S. cerevisiae deletion strains, locus YKL085W, strain MDH1 (second series), active compounds read low",0.989
same,normalized growth,"S. cerevisiae deletion strains, locus YKL085W, strain MDH1, active compounds read low",0.989
same,normalized growth,"S. cerevisiae deletion strains, locus YKL190W, strain CNB1, active compounds read low",0.99
same,normalized growth,"S. cerevisiae deletion strains, locus YKR001C, strain vps1, active compounds read low",0.947
same,normalized growth,"S. cerevisiae deletion strains, locus YLR039C, strain RIC1, active compounds read low",0.876
same,normalized growth,"S. cerevisiae deletion strains, locus YLR058C, strain SHM2, active compounds read low",0.988
same,normalized growth,"S. cerevisiae deletion strains, locus YLR102C, strain apc9, active compounds read low",0.988
same,normalized growth,"S. cerevisiae deletion strains, locus YLR113W, strain HOG1, active compounds read low",1.05
same,normalized growth,"S. cerevisiae deletion strains, locus YLR262C, strain YPT6, active compounds read low",0.936
same,normalized growth,"S. cerevisiae deletion strains, locus YLR268W, strain sec22, active compounds read low",0.972
same,normalized growth,"S. cerevisiae deletion strains, locus YLR330W, strain CHS5, active compounds read low",0.988
same,normalized growth,"S. cerevisiae deletion strains, locus YLR342W, strain FKS1 (second series), active compounds read low",0.951
same,normalized growth,"S. cerevisiae deletion strains, locus YLR371W, strain rom2, active compounds read low",1
same,normalized growth,"S. cerevisiae deletion strains, locus YLR418C, strain cdc73, active compounds read low",0.987
same,normalized growth,"S. cerevisiae deletion strains, locus YML016C, strain PPZ1, active compounds read low",0.969
same,normalized growth,"S. cerevisiae deletion strains, locus YML032C, strain rad52, active compounds read low",1.01
same,normalized growth,"S. cerevisiae deletion strains, locus YML124C, strain tub3, active compounds read low",0.994
same,normalized growth,"S. cerevisiae deletion strains, locus YMR078C, strain ctf18, active compounds read low",0.974
same,normalized growth,"S. cerevisiae deletion strains, locus YMR223W, strain ubp8, active compounds read low",0.981
same,normalized growth,"S. cerevisiae deletion strains, locus YMR263W, strain SAP30, active compounds read low",0.999
same,normalized growth,"S. cerevisiae deletion strains, locus YMR307W, strain GAS1, active compounds read low",0.924
same,normalized growth,"S. cerevisiae deletion strains, locus YNL067W, strain RPL9B, active compounds read low",0.997
same,normalized growth,"S. cerevisiae deletion strains, locus YNL128W, strain TEP1, active compounds read low",1.01
same,normalized growth,"S. cerevisiae deletion strains, locus YNL153C, strain GIM3, active compounds read low",0.989
same,normalized growth,"S. cerevisiae deletion strains, locus YNL183C, strain NPR1, active compounds read low",0.977
same,normalized growth,"S. cerevisiae deletion strains, locus YNL233W, strain BNI4, active compounds read low",0.987
same,normalized growth,"S. cerevisiae deletion strains, locus YNL250W, strain rad50, active compounds read low",0.997
same,normalized growth,"S. cerevisiae deletion strains, locus YNL271C, strain bni1, active compounds read low",0.991
same,normalized growth,"S. cerevisiae deletion strains, locus YNL298W, strain CLA4, active compounds read low",0.996
same,normalized growth,"S. cerevisiae deletion strains, locus YNL307C, strain MCK1, active compounds read low",0.836 (active)
same,normalized growth,"S. cerevisiae deletion strains, locus YNL322C, strain KRE1, active compounds read low",1
same,normalized growth,"S. cerevisiae deletion strains, locus YNR052C, strain pop2, active compounds read low",0.982
same,normalized growth,"S. cerevisiae deletion strains, locus YOL006C, strain TOP1, active compounds read low",0.903
same,normalized growth,"S. cerevisiae deletion strains, locus YOL012C, strain htz1",1.05
same,normalized growth,"S. cerevisiae deletion strains, locus YOL147C, strain pex11, active compounds read low",0.986
same,normalized growth,"S. cerevisiae deletion strains, locus YOR061W, strain CKA2, active compounds read low",0.98
same,normalized growth,"S. cerevisiae deletion strains, locus YOR069W, strain VPS5, active compounds read low",0.991
same,normalized growth,"S. cerevisiae deletion strains, locus YOR136W, strain idh2, active compounds read low",1
same,normalized growth,"S. cerevisiae deletion strains, locus YOR144C, strain elg1, active compounds read low",0.988
same,normalized growth,"S. cerevisiae deletion strains, locus YOR184W, strain ser1, active compounds read low",0.984
same,normalized growth,"S. cerevisiae deletion strains, locus YOR231W, strain MKK1, active compounds read low",1.03
same,normalized growth,"S. cerevisiae deletion strains, locus YOR316C, strain cot1, active compounds read low",0.991
same,normalized growth,"S. cerevisiae deletion strains, locus YPL055C, strain LGE1, active compounds read low",0.996
same,normalized growth,"S. cerevisiae deletion strains, locus YPL241C, strain CIN2, active compounds read low",0.997
same,normalized growth,"S. cerevisiae deletion strains, locus YPL256C, strain CLN2, active compounds read low",1.03
same,normalized growth,"S. cerevisiae deletion strains, locus YPR119W, strain clb2, active compounds read low",0.984
same,normalized growth,"S. cerevisiae deletion strains, locus YPR141C, strain kar3, active compounds read low",1
same,normalized growth,"S. cerevisiae deletion strains, locus YPR163C, strain tif3, active compounds read low",0.993
same,normalized growth,"S. cerevisiae deletion strains, locus YPR167C, strain met16, active compounds read low",0.995
same,normalized growth,"S. cerevisiae deletion strains, strain wtn01, active compounds read low",0.998
same,normalized growth,"S. cerevisiae strains, strain wild type, active compounds read low",0.999

# Source: PubChem BioAssay AID1159580 (chemical genetic matrix, 2015)
